# Results from PubChem BioAssay (EPA / NIEHS).
# “And” between values parts separate entries of the source, which are not always exact repeats. Identical values can stand only once. Some structures have more than one record in an assay (separate samples or runs), and their calls can disagree. The source made the active and inactive calls. Rule for the calls: active = hit-call score of the fitted dose curve at least 0.9, where 1 is the maximum; inactive = score below 0.9.
# Assays:
# [1] = CCTE_Padilla_ZF_Score.Tail: CCTE's 144 Hour Post-fertilization zebrafish Assay Score for Tail Malformation, Padilla Lab (AID 2284414)
# Method: CCTE_Padilla_ZF_Phenotype_Score is a whole embryo, multiplexed assay using zebrafish ova exposed for 144 hours post fertilization on a 96-well plate.CCTE_Padilla_ZF_Score.Tail is one of one assay component(s) measured or calculated from the CCTE_Padilla_ZF_Phenotype_Score assay. It is designed to make measurements of zebrafish development as detected with brightfield microscopy of developing zebrafish embryos.Data from the assay component CCTE_Padilla_ZF_Score.Tail was analyzed into 1 assay endpoints. This assay endpoint, CCTE_Padilla_ZF_Score.Tail, was analyzed in the positive analysis fitting direction relative to DMSO as the negative control and baseline of activity. Using a type of viability reporter, gain-of-signal activity can be used to understand changes in developmentals as they relate to the whole embryo. To generalize the intended target to other relatable targets, this assay endpoint is annotated to the zebrafish development intended target family, where the subfamily is lower trunk morphogenesis.
# Zebrafish husbandry: Wild type adult zebrafish (Danio rerio; undefined outbred stock obtained from Aquatic Research Organisms, Hampton, NH, 03842) were housed in an AAALAC-approved animal facility at 28C with a 14:10 h light: dark cycle (lights on at 08:30 h). […]
# [2] = CCTE_Padilla_ZF_Score.Blood_pooling: CCTE's 144 Hour Post-fertilization zebrafish Assay Score for Blood Pooling, Padilla Lab (AID 2284415)
# How it was run: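 Blood pooling was scored at 6 dpf under a stereo microscope by two blinded assessors, fitted upward against DMSO. Single embryos were dosed at 6–8 hpf in 10% Hanks', kept sealed at 26C (14:10 h cycle) and rinsed at 5 dpf.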
# [3] = CCTE_Padilla_ZF_Score.Any: CCTE's 144 Hour Post-fertilization zebrafish Assay Score for Any Mortality or Malformation, Padilla Lab (AID 2284416)
# How it was run: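 Wild-type zebrafish embryos with chorions, one per well in 10% Hanks' from 6–8 hpf, dosed in sealed plates at 26 C, 14:10 h light:dark; rinsed at 5 dpf; blinded scoring at 6 dpf for death or malformation, versus DMSO.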
# TTR (gene 7276) = assay: CCTE_GLTED_hTTR_0.125uM: CCTE's human Transthyretin (hTTR) Inhibition Assay, with 0.125uM TTR, Great Lakes Toxicology and Ecology Division (GLTED) Lab (AID 2284431);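 note: hits lower the fluorescence signal relative to DMSO baseline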
# How it was run: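 Fluorescence (380 ex, 475 em) reported the ANSA probe remaining bound to 0.125uM human transthyretin. Chemicals were incubated with the protein for 2 hours; activity was scored as loss of signal against DMSO negative control.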
smiles,measurement,setting,value
O=S(=O)(O)C(F)(F)C(F)(F)C(F)(F)C(F)(F)C(F)(F)C(F)(F)C(F)(F)C(F)(F)F,AC50,[1],8.73 µM (active) and 32.7 µM (active)
same,AC50,[2],10 µM (active)
same,outcome,[2],inactive
same,AC50,[3],8.52 µM (active) and 3.26 µM (active)
same,AC50,TTR (gene 7276),115 nM (active) and 159 nM (active)
O=C(O)CCCOc1ccc(Cl)cc1Cl,AC50,TTR (gene 7276),2.54 µM (active)
O=C(O)C(F)(F)C(F)(F)C(F)(F)C(F)(F)C(F)(F)C(F)(F)C(F)(F)F,outcome,[1],inactive
same,outcome,[2],inactive
same,AC50,[3],2.43 µM (active) and 81.8 µM (active)
same,outcome,[3],inactive
same,AC50,TTR (gene 7276),159 nM (active) and 82.9 nM (active)
C#CCN1C(=O)COc2cc(F)c(N3C(=O)C4=C(CCCC4)C3=O)cc21,AC50,TTR (gene 7276),13.3 µM (active)
Oc1ccc(Cl)cc1Cc1ccccc1,AC50,TTR (gene 7276),0.455 µM (active)
COP(=S)(OC)Oc1ccc(SC)c(C)c1,AC50,TTR (gene 7276),6.11 µM (active)
Oc1cc(Cl)ccc1Oc1ccc(Cl)cc1Cl,AC50,TTR (gene 7276),0.219 µM (active)
O=C(O)COc1ccc(Cl)cc1Cl,AC50,TTR (gene 7276),8.12 µM (active) and 10.7 µM (active)
CCCN(CCC)c1c([N+](=O)[O-])cc(C(F)(F)F)cc1[N+](=O)[O-],AC50,TTR (gene 7276),26.1 µM (active)
COP(=S)(OC)Oc1ccc([N+](=O)[O-])cc1,AC50,TTR (gene 7276),21.3 µM (active)
